A short description of assay [1]: NCI Yeast Anticancer Drug Screen. Data for the rad50 strain (AID 155).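 Further: 0% = growth of vehicle-only cultures of the same strain.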 To be noted: S. cerevisiae rad50 strain growth inhibition, active compounds read high. A digest of the protocol: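 A DNA repair-deficient yeast mutant serves as the test organism; compound-induced growth inhibition is calculated against vehicle-treated cells.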
A short description of assay [2]: NCI Yeast Anticancer Drug Screen. Data for the mec2-1 strain (AID 157). As to conditions: S. cerevisiae mec2-1 strain, active compounds read high. The essentials: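 Mutant yeast (mec2-1) grown with compound; growth inhibition relative to vehicle control reported.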
Assay [3] can be described thus: NCI Yeast Anticancer Drug Screen. Data for the sgs1 mgt1 strain (AID 161).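 Further: 0% = growth of cultures given vehicle only.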 To be noted: S. cerevisiae sgs1 mgt1 strain, active compounds read high. The essentials: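 Percent growth inhibition was derived by comparing compound-exposed mutant yeast with vehicle-exposed cultures. The strain carries alterations in DNA damage repair.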
A short description of assay [4]: NCI Yeast Anticancer Drug Screen. Data for the cln2 rad14 strain (AID 165).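 Further: 0% = growth equal to vehicle treated cultures.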 To be noted: S. cerevisiae cln2 rad14 strain, active compounds read high. A digest of the protocol:
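Readout is yeast growth inhibition versus vehicle-treated controls, using a strain with cln2 and rad14 alterations exposed to compound.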

The nature of assay [5]: NCI Yeast Anticancer Drug Screen. Data for the bub3 strain (AID 167). To be noted: S. cerevisiae bub3 mutant strain, active compounds read high. The essentials:
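Inhibition values come from growth of compound-treated mutant yeast normalised to vehicle-treated controls.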

Assay [6] is described as follows: NCI Yeast Anticancer Drug Screen. Data for the mlh1 rad18 strain (AID 175). To be noted: S. cerevisiae mlh1 rad18 strain growth inhibition, active compounds read high. The essentials:
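Genetically defined yeast (DNA repair-deficient) exposed to compounds; growth inhibition determined relative to vehicle.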

The mark [7] stands for this setting: at 5.0 µM (retest, dose inferred, filed as 0.5).
Setting [8] is: at 50.0 µM (retest, dose inferred, filed as 5.0).

SMILES strings stand for the structures. This is part of a sample that, as a whole, favours compounds with a hit. Of some 79,000 tested, about 15% had one in any assay. A number with no mark means an inactive call. The source made the active and inactive calls. No stated cut-off is given here; in the data, active means growth inhibition above about 70%; inactive means the rest.

As to `O=C1C(F)=C(N2CC2)C(=O)C(N2CCOCC2)=C1N1CC1`, the growth inhibition in assay [1] (setting [7]) is 94% (active); in assay [1] (setting [8]), 98% (active); in assay [1] (at 50.0 µM), 90% (active); in assay [2] (setting [7]) it was 99% (active); in assay [2] (setting [8]), 98% (active); in assay [2] (at 50.0 µM), 89.8% (active). The growth inhibition was 98% (active) in assay [3] (setting [7]); 98% (active) in assay [3] (setting [8]); 89.8% (active) in assay [3] (at 50.0 µM); 98% (active) in assay [4] (setting [7]); 96% (active) in assay [4] (setting [8]); 84.5% (active) in assay [4] (at 50.0 µM). Moreover, the growth inhibition in assay [5] (setting [7]) is 99% (active); in assay [5] (setting [8]) it was 97% (active); in assay [5] (at 50.0 µM), 91.9% (active); in assay [6] (setting [7]) it was 97% (active); in assay [6] (setting [8]) it was 97% (active); in assay [6] (at 50.0 µM), 92% (active).
Regarding `CC(=O)Oc1ccc(/C=C/[N+](=O)[O-])cc1`, the growth inhibition in assay [1] (setting [7]) is 27%; in assay [1] (setting [8]), 95% (active); in assay [1] (at 50.0 µM), 98.9% (active); in assay [2] (setting [7]), 6%; in assay [2] (setting [8]), 99% (active); in assay [2] (at 50.0 µM) it was 99.5% (active). The growth inhibition is 12% in assay [3] (setting [7]); 99% (active) in assay [3] (setting [8]); 93.1% (active) in assay [3] (at 50.0 µM); -2% in assay [4] (setting [7]); 82% (active) in assay [4] (setting [8]); 82% (active) in assay [4] (at 50.0 µM). The growth inhibition was 5% in assay [5] (setting [7]); 99% (active) in assay [5] (setting [8]); 99.4% (active) in assay [5] (at 50.0 µM); 12% in assay [6] (setting [7]); 98% (active) in assay [6] (setting [8]); 98.3% (active) in assay [6] (at 50.0 µM).
On to `CC12OOC(c3ccccc31)c1c2ccc2ccccc12` (stereo not given), for which the growth inhibition in assay [1] (setting [7]) was 62%; in assay [1] (setting [8]), 98% (active); in assay [1] (at 50.0 µM) it was 86% (active); in assay [2] (setting [7]), 94% (active); in assay [2] (setting [8]), 99% (active); in assay [2] (at 50.0 µM), 93.5% (active). Moreover, the growth inhibition in assay [3] (setting [7]) is 92% (active); in assay [3] (setting [8]), 99% (active); in assay [3] (at 50.0 µM), 90% (active); in assay [4] (setting [7]), 71% (active); in assay [4] (setting [8]), 99% (active); in assay [4] (at 50.0 µM) it was 88.5% (active). Besides, the growth inhibition in assay [5] (setting [7]) was 97% (active); in assay [5] (setting [8]), 97% (active); in assay [5] (at 50.0 µM), 90.5% (active); in assay [6] (setting [7]) it was 90% (active); in assay [6] (setting [8]), 97% (active); in assay [6] (at 50.0 µM), 90.2% (active).
As for `O=C1[O][Hg][c]2c1cccc2[N+](=O)[O-]`, the growth inhibition in assay [1] (setting [7]) was 99% (active); in assay [1] (setting [8]), 99% (active); in assay [1] (at 50.0 µM), 99.2% (active); in assay [2] (setting [7]), 100% (active); in assay [2] (setting [8]) it was 100% (active); in assay [2] (at 50.0 µM), 99.2% (active). For the same compound, the growth inhibition in assay [3] (setting [7]) is 100% (active); in assay [3] (setting [8]), 100% (active); in assay [3] (at 50.0 µM), 99.4% (active); in assay [4] (setting [7]) it was 52%; in assay [4] (setting [8]), 98% (active); in assay [4] (at 50.0 µM), 97.6% (active). The growth inhibition in assay [5] (setting [7]) is 100% (active); in assay [5] (setting [8]) it was 100% (active); in assay [5] (at 50.0 µM) it was 99.4% (active); in assay [6] (setting [7]) it was 100% (active); in assay [6] (setting [8]), 99% (active); in assay [6] (at 50.0 µM), 99.2% (active).
Regarding `CO/C1=C\C(C)=C\C(C)C(O)C(C)C/C(C)=C/C=C/C(OC)C(C(C)C(O)C(C)C2(O)CC(O)C(C)C(C(C)C)O2)OC1=O` (stereo not given), the growth inhibition was 1% in assay [1] (setting [7]); 84% (active) in assay [1] (setting [8]); 85.2% (active) in assay [1] (at 50.0 µM); -11% in assay [2] (setting [7]); 59% in assay [2] (setting [8]); 77.3% (active) in assay [2] (at 50.0 µM). Also, the growth inhibition in assay [3] (setting [7]) is 8%; in assay [3] (setting [8]) it was 85% (active); in assay [3] (at 50.0 µM) it was 84.5% (active); in assay [4] (setting [7]), 9%; in assay [4] (setting [8]) it was 78% (active); in assay [4] (at 50.0 µM), 74.1% (active). In addition, the growth inhibition in assay [5] (setting [7]) is 5%; in assay [5] (setting [8]), 88% (active); in assay [5] (at 50.0 µM) it was 86.2% (active); in assay [6] (setting [7]) it was 0%; in assay [6] (setting [8]), 88% (active); in assay [6] (at 50.0 µM), 81.2% (active).
Consider `C[CH2][Sn]1([CH2]C)[O]S(=O)(=O)[O]1`, for which the growth inhibition in assay [1] (setting [7]) was 15%; in assay [1] (setting [8]), 77% (active); in assay [1] (at 50.0 µM), 70.2% (active); in assay [2] (setting [7]), 12%; in assay [2] (setting [8]) it was 95% (active); in assay [2] (at 50.0 µM), 76.5% (active). Also, the growth inhibition is 12% in assay [3] (setting [7]); 93% (active) in assay [3] (setting [8]); 25.4% in assay [3] (at 50.0 µM); 22% in assay [4] (setting [7]); 56% in assay [4] (setting [8]); 60.2% in assay [4] (at 50.0 µM). The growth inhibition in assay [5] (setting [7]) is 13%; in assay [5] (setting [8]), 92% (active); in assay [5] (at 50.0 µM) it was 45.1%; in assay [6] (setting [7]), 12%; in assay [6] (setting [8]), 88% (active); in assay [6] (at 50.0 µM) it was 53.9%.
With `CC[CH2][Pb]([CH2]CC)([CH2]CC)[O]C(C)=O`, the growth inhibition was 54% in assay [1] (setting [7]); 79% (active) in assay [1] (setting [8]); 91% (active) in assay [1] (at 50.0 µM); 50% in assay [2] (setting [7]); 75% (active) in assay [2] (setting [8]); 92.7% (active) in assay [2] (at 50.0 µM). Further, the growth inhibition in assay [3] (setting [7]) was 100% (active); in assay [3] (setting [8]) it was 100% (active); in assay [3] (at 50.0 µM) it was 93.8% (active); in assay [4] (setting [7]), 73% (active); in assay [4] (setting [8]) it was 100% (active); in assay [4] (at 50.0 µM), 91.3% (active). For the same compound, the growth inhibition in assay [5] (setting [7]) is 99% (active); in assay [5] (setting [8]), 100% (active); in assay [5] (at 50.0 µM) it was 90.6% (active); in assay [6] (setting [7]), 49%; in assay [6] (setting [8]) it was 67%; in assay [6] (at 50.0 µM), 91.3% (active).
In the case of `O=[N+]([O-])c1c[c]([Hg][Cl])c(O)[c]([Hg][Cl])c1`, the growth inhibition in assay [1] (setting [7]) was 44%; in assay [1] (setting [8]), 99% (active); in assay [1] (at 50.0 µM), 88.7% (active); in assay [2] (setting [7]) it was 52%; in assay [2] (setting [8]), 99% (active); in assay [2] (at 50.0 µM), 92.4% (active). For the same compound, the growth inhibition in assay [3] (setting [7]) was 100% (active); in assay [3] (setting [8]), 78% (active); in assay [3] (at 50.0 µM), 92.4% (active); in assay [4] (setting [7]), 94% (active); in assay [4] (setting [8]) it was 97% (active); in assay [4] (at 50.0 µM), 91% (active). For the same compound, the growth inhibition in assay [5] (setting [7]) was 99% (active); in assay [5] (setting [8]), 91% (active); in assay [5] (at 50.0 µM) it was 90.1% (active); in assay [6] (setting [7]), 41%; in assay [6] (setting [8]) it was 99% (active); in assay [6] (at 50.0 µM), 89.2% (active).
For `C[n+]1c(/C=C/c2ccc(O)c3ccccc23)[se]c2ccccc21`, the growth inhibition in assay [1] (setting [7]) was -3%; in assay [1] (setting [8]) it was 78% (active); in assay [1] (at 50.0 µM), 84.8% (active); in assay [2] (setting [7]), -13%; in assay [2] (setting [8]), 40%; in assay [2] (at 50.0 µM) it was 47.4%. Further, the growth inhibition in assay [3] (setting [7]) was -24%; in assay [3] (setting [8]) it was 76% (active); in assay [3] (at 50.0 µM), 87.1% (active); in assay [4] (setting [7]) it was -2%; in assay [4] (setting [8]) it was 16%; in assay [4] (at 50.0 µM), 41.2%. For the same compound, the growth inhibition in assay [5] (setting [7]) was -5%; in assay [5] (setting [8]), 20%; in assay [5] (at 50.0 µM) it was 74.6% (active); in assay [6] (setting [7]), 13%; in assay [6] (setting [8]) it was 81% (active); in assay [6] (at 50.0 µM), 78.9% (active).
With `CCC[CH2][Sn]([CH2]CCC)([N]=C=S)[N]=C=S`, the growth inhibition in assay [1] (setting [7]) is 85% (active); in assay [1] (setting [8]), 97% (active); in assay [1] (at 50.0 µM), 97.9% (active); in assay [2] (setting [7]), 92% (active); in assay [2] (setting [8]), 98% (active); in assay [2] (at 50.0 µM), 98% (active). Further, the growth inhibition was 92% (active) in assay [3] (setting [7]); 98% (active) in assay [3] (setting [8]); 98% (active) in assay [3] (at 50.0 µM); 87% (active) in assay [4] (setting [7]); 97% (active) in assay [4] (setting [8]); 97.3% (active) in assay [4] (at 50.0 µM). The growth inhibition is 94% (active) in assay [5] (setting [7]); 97% (active) in assay [5] (setting [8]); 98.4% (active) in assay [5] (at 50.0 µM); 93% (active) in assay [6] (setting [7]); 98% (active) in assay [6] (setting [8]); 98.1% (active) in assay [6] (at 50.0 µM).

For the origin of these results see PubChem BioAssay (NCI).
